SMILES strings stand for the structures. About 4,100 (1.2%) of roughly 330,000 compounds were called active. This is one part of a sample in which actives are shown more often than they occur. Values without a mark were called inactive. Cut-off read from the data, not from the text of the source: active = inhibition above about 50%; inactive = the rest.

This test deals with Sentrin-specific protease 8 (Homo sapiens) (UniProt Q96LD8). As to the kind of experiment: SENP8 protease inhibitors, primary screen, biochemical, luminescence (AID 2540). As to conditions: purified SENP8, Z-RLRGG-aminoluciferin cleavage, at 10 µM, stronger effect = higher value.
Chain of Sentrin-specific protease 8 (Homo sapiens) (Q96LD8 whole entry, looked up): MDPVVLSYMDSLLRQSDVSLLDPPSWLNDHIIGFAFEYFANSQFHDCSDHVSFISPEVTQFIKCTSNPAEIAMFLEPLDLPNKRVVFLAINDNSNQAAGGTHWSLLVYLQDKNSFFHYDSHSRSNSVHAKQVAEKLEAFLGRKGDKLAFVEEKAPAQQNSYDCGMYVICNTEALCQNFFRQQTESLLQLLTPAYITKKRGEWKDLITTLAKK
With `CCC1(CC)Cc2ccccc2-c2nc(CCl)[nH]c(=O)c21`, the inhibition was 1.95%.
With `CN(Cc1nc2ccccc2s1)C(=O)c1ccc(F)cc1`, the inhibition was -4.17%.
The value for `COc1ccc(C(=O)Nc2ccc(C3(C#N)CCCC3)cc2)cc1OC` was 92.8% (active); that for `CC(CNc1ccc([N+](=O)[O-])c2cccnc12)Nc1c([N+](=O)[O-])cc(C(F)(F)F)cc1[N+](=O)[O-]` (stereo not given) was -1.48%.
The value for `Cc1ccc(N/C=C/C(=O)c2ccccc2)cc1C` was 88.8% (active); that for `Cc1nc2ccc(C(=O)N/N=C/c3ccc(O)cc3)cc2[nH]1` was -3.65%.
On to `COc1cc(C2C(C(=O)c3cccs3)=C(O)C(=O)N2CCN2CCOCC2)ccc1OCCC(C)C` (stereo not given), for which the inhibition is -3.6%.
The value for `COc1ccc(-c2cn3ccc(C)cc3n2)cc1` was 95.5% (active); that for `CSc1ccc(/C=N/NC(=O)c2cccc(Cl)c2)cc1` was 89.4% (active); that for `CC(C)NC(=S)NN=C1CCCCCCCCCCC1` was -4.77%.
The value for `CCN1C(=NCc2ccc(OC)cc2)N[C@@H](CCc2ccccc2)[C@H](C(=O)NCc2ccc(OC)cc2)[C@H]1C` was -2.38%; that for `Clc1ccc(-c2cc(C3CCNCC3)[nH]n2)c(Cl)c1` was 0.621%; that for `COc1ccc(C(=O)Nc2ccccc2C(=O)N/N=C/c2ccc(O)c(OC)c2)cc1` was 96.1% (active).
Take `COc1cccc(Nc2nc(N)c([N+](=O)[O-])c(NCc3ccco3)n2)c1`: the inhibition was -2.27%.
In the case of `Nc1ccc(N=Nc2ccccc2Cl)c(N)n1`, the inhibition was 72.7% (active).
The value for `O=CN1CCN(C(=O)c2ccc(Br)o2)CC1` was 0.91%.
The value for `CN=C(NC#N)NCCSCc1nc[nH]c1C` was -4.47%.
Consider `Nc1[nH]c(=S)nc2nc(-c3ccccc3)c(-c3ccccc3)nc12`, for which the inhibition was -9.6%.
Then `CCn1cc(CN2CCC(C(=O)Nc3cccc(-c4cccc(Cl)c4)c3)CC2)c(C)n1`, with -6.83%.
Then `O=C1CC(c2ccccc2)=NN1c1ccc([N+](=O)[O-])cc1`, with 81.8% (active); and `Cc1ccc(C(=O)NNC(=O)c2ccc3c(c2)OCCO3)cc1`, with 5.52%.
For `Nc1nc(NCC(=O)O)nc(N2CCCCCC2)c1[N+](=O)[O-]`, the inhibition was -1.61%.
Then `COc1ccc(CNC(=O)Cc2ccc(-c3ccccc3)cc2)cc1OC`, with -1.75%.
Then `CCc1cc(CNC(=O)CC2C(=O)NCCN2CC2CCCCC2)on1` (stereo not given), with -2.78%.
Then `O=C(Nc1ccc2c(c1)CCC2)c1ccc(Br)s1`, with 61.5% (active).
As for `O=C1/C(=C/c2cccs2)CCC1C1CCCC1` (stereo not given), the inhibition was 80.6% (active).
Then `Cc1c(CC(=O)NCC(=O)NCC(=O)O)c(=O)oc2cc3oc4c(c3cc12)CCCC4`, with -13.4%; and `CC(OC(=O)CCCOc1ccccc1)C(=O)Nc1ccc(Cl)cn1` (stereo not given), with -14.4%.
The value for `CC(=O)c1cccc(NC(=O)c2cc(C)nn2-c2ccccc2)c1` was -2.45%; that for `CC12CCC(C(=O)N(CCC#N)CCC#N)(CC1=O)C2(C)C` (stereo not given) was -1.58%; that for `CNS(=O)(=O)c1cccc(C(=O)OCC(=O)N2c3ccccc3NC(=O)C2(C)C)c1` was -16.6%.
The value for `COC(=O)CNC(c1ccccc1Cl)c1cc(Br)ccc1NC(=O)CCN1CCOCC1` (stereo not given) was -4.92%; that for `CN(c1ccc2nc3ccccc3c(=O)n2n1)C1CCCCC1` was 92.6% (active).
As for `CCOc1ccc(-n2c(SCC(N)=O)nnc2-c2ccco2)cc1`, the inhibition was -1.84%.
The value for `COc1cc(C(=O)OCc2ccc([N+](=O)[O-])cc2)cc(OC)c1OC` was 15.6%.
The value for `COc1ccccc1NC(=O)COC(=O)CNC(=O)C1CCCCC1` was 8.04%; that for `CCc1ccc(-c2cc(C(=O)NCc3ccco3)c3ccccc3n2)s1` was -4.94%; that for `CCCCCC(=O)N1CCN(S(=O)(=O)c2ccc3c(c2)OCCCO3)CC1` was 0.168%.
The value for `CC(NC(=O)Nc1cccc([N+](=O)[O-])c1)c1ccc2c(c1)OCO2` (stereo not given) was -0.051%; that for `S=c1[nH]nc(-c2cc(-c3ccsc3)n[nH]2)n1-c1ccccc1` was 2.29%.
On to `CCCCN1Cc2c(nc3cc(-c4ccccc4)[nH]n3c2=O)C1=O`, for which the inhibition was 1.85%.
Then `CN(CC(=O)NCc1cccnc1)S(=O)(=O)c1cc(Cl)ccc1Cl`, with 3.65%.
The value for `CCCOc1ccc(C2=CSC3=NCCN23)cc1Cl` was -25.9%.
On to `CCOC(=O)N1CCN(C(=O)Cn2cnc3ccccc3c2=O)CC1`, for which the inhibition was -8.63%.
Regarding `COC(=O)c1ccc(NCC(=O)c2ccccc2)cc1`, the inhibition was 92.3% (active).
With `c1c2c(cc3sc(N4CCCCC4)nc13)OCCO2`, the inhibition is 96.5% (active).
Then `Cc1ccc(NC(=O)Nc2nnc(-c3ccncc3)s2)cc1`, with -9.37%.
Then `Cc1cc(C(=O)N/N=C/c2ccc(N3CCOCC3)cc2)c(C)o1`, with 84.5% (active); and `Cc1ccc(NC(=O)CSCC(=O)Nc2sccc2C#N)cc1`, with 10.4%.
Then `C[C@@H](C(=O)Nc1ccc2ccccc2c1)[C@@H]1C[C@@]1(C)[C@@H](NC(=O)c1cccnc1)c1ccccc1`, with 13.1%.
On to `CCCc1cc(C(=O)Nc2ccc(C(=O)OC)cc2)cs1`, for which the inhibition is -3.33%.
Then `Cc1c(C(=O)N(C)CCc2cnn(C)c2)oc2c(F)cccc12`, with 3.74%; and `Cc1ccc(-n2cc3ccc([N+](=O)[O-])cc3n2)cc1`, with 68.6% (active).
Then `COc1ccc(OCC(=O)NCCS(=O)(=O)N2CCN(c3ccc(F)cc3)CC2)cc1`, with 1.89%; and `CC1(C)CC(N(Cc2ccccc2)C(=O)Cc2ccccc2)CCO1` (stereo not given), with -3.89%.
As to `CNC(C)C#Cc1ccc2sc3cc(OC)c(OC)cc3c(=O)c2c1` (stereo not given), the inhibition is 70.5% (active).
The value for `Cc1ccc(N2CC(C(=O)Nc3cc(Cl)ccc3-n3cncn3)CC2=O)cc1` (stereo not given) was 10.6%; that for `Cc1nnc2n1N=C(c1ccccc1)CS2` was 1.54%; that for `CC(C)(C)C(=O)CSc1ccc(S(=O)(=O)N2CCCC2)cn1` was 0.226%.
Then `N#CCCN(C(=O)COC(=O)c1ccc2c(c1)OCCO2)c1ccccc1`, with 10%.
